Screens deposited in PubChem by National Center for Advancing Translational Sciences (NCATS).
In the library only some 6.1% were active in any assay of this set; here they are far more common.
DRD3 agonist – activates the human D3 dopamine receptor. P35462. D3R DiscoveRx beta-arrestin cells, luminescence, 90 min. max activation, %. 410,000 tested, 0.58% active; in the data active = max activation above about 30%; note: 0% is about no effect
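Agonist mode: compounds and dopamine controls were applied to plated cells for 90 min at 37 degrees C after an overnight attachment at 1500 cells/well. Luminescent read-out followed 30 - 60 minutes at room temperature with DiscoveRx detection reagent.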
D1 potentiator – enhances dopamine response at the human D1 receptor; P21728; HEK293 TREx D1 cells, calcium flux, dopamine EC20 potentiation; potentiation, % at 10 µM; 360,000 tested, 0.036% active; in the data active = potentiation above about 30%; note: 0% is about no effect
Target sequence (P21728 whole entry, looked up): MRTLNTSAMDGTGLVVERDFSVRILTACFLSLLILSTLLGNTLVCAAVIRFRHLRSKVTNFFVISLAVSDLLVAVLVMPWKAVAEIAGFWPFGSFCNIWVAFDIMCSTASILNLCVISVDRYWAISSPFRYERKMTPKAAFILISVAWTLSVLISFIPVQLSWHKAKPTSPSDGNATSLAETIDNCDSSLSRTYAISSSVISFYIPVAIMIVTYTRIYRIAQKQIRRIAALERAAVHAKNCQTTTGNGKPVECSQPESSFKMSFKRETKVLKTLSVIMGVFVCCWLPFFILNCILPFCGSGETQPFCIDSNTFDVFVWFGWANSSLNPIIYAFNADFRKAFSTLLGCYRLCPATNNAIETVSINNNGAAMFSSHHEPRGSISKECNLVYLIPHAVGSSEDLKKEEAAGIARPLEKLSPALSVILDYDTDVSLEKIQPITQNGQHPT
D1 antagonist – human D1 dopamine receptor antagonism | AID 504652 | 360,000 tested, 3.2% active | activity change, negative = inhibition, % at 10 µM | HEK293 TREx D1 cells, calcium flux, dopamine EC80; stronger effect = lower value; in the data active = activity change below about -30%; note: % is set by controls: 0 for no effect and ±100 for the full control effect
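Allosteric or orthosteric antagonism assessed as attenuation of the calcium response to EC80 dopamine, added 180 s after compound, in induced HEK293 Trex D1 cells loaded with no-wash calcium dye.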
DRD3 antagonist – D3 dopamine receptor (human) antagonism | max response, negative = inhibition, % | AID 652054 | P35462 | D3R cells, DiscoveRx beta-arrestin luminescence, antagonist mode; stronger effect = lower value | 360,000 tested, 2.5% active; in the data active = max response below about -50%; inconclusive = no clear call, values can overlap the other calls; note: % is set by controls: 0 for no effect and ±100 for the full control effect
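Cells plated overnight at 1500 cells/well, then exposed to library compounds with dopamine controls for 90 minutes at 37 degrees C. DiscoveRx reagent added for 30–60 minutes at room temperature; luminescence read, quantitative HTS format.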
D1 ag – human D1 receptor agonism. P21728. HEK293 T-REx D1 cells, calcium flux, agonist mode. activation, % at 2 µM. 360,000 tested, 1% active; in the data active = activation above about 30%; note: 0% is about no effect
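Inducible HEK293 T-REx D1 cells, force-coupled to calcium signalling, were plated at 4000 cells/well with tetracycline and held overnight at 30 C. After no-wash calcium dye loading, compound-evoked calcium rise over 180 s flagged agonists.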
* hit, by the source's call; ! = not confirmed by another sample.

Results for CCN1CC2([N+](=O)[O-])C=CC(=O)C([N+](=O)[O-])(C1)C2CC(=O)c1ccccc1 (centres undefined) ?
DRD3 agonist: 1; D1 potentiator: -7; D1 antagonist: -3; DRD3 antagonist: -68*; D1 ag: -1

Results for Cc1cc(C)nc(NS(=O)(=O)c2ccc(NC(=O)C3COc4ccccc4O3)cc2)n1 (centres undefined) ?
DRD3 agonist: 13; D1 potentiator: -2; D1 antagonist: -60*; DRD3 antagonist: -25; D1 ag: 5

How did N=c1c(C(=O)NCc2ccco2)cc2c(=O)n3ccccc3nc2n1Cc1ccccc1 do in these assays?
DRD3 agonist: -10; D1 potentiator: -5; D1 antagonist: -11; DRD3 antagonist: -51*; D1 ag: 1

What do the screens show for `O=C(CSc1nccn1Cc1ccco1)Nc1ccc(OC(F)(F)F)cc1`?
DRD3 agonist: -13; D1 potentiator: -2; D1 antagonist: -14; D1 ag: 0

Results for CSc1nnc(C)c(/C=C/NOCc2ccc(Cl)cc2)n1 ?
DRD3 agonist: 0; D1 potentiator: -3; D1 antagonist: -12; DRD3 antagonist: 5; D1 ag: 2

Results for CCOc1ccccc1NC(=O)c1ccc(CN2CCc3ccccc3C2)cc1 ?
DRD3 agonist: -29; D1 potentiator: 4; D1 antagonist: 2; DRD3 antagonist: -70*; D1 ag: 2

Results for COc1ccc([C@H]2CC(=O)C=C(c3ccc(F)cc3OCc3ccccc3)C2)cc1OC ?
DRD3 agonist: 73*; D1 potentiator: 3; D1 antagonist: 0; DRD3 antagonist: 116; D1 ag: 8

What do the screens show for `COc1ccc2ccccc2c1/C=N/NC(=O)c1ccc([N+](=O)[O-])cc1`?
DRD3 agonist: -34; D1 potentiator: -7; D1 antagonist: -6; DRD3 antagonist: -97*; D1 ag: -1

How did CC1CCc2c(sc3ncnc(NCc4cccnc4)c23)C1 (centres undefined) do in these assays?
DRD3 agonist: -2; D1 potentiator: -2; D1 antagonist: -5; DRD3 antagonist: 3; D1 ag: 1

What do the screens show for `O=c1c2c([N+](=O)[O-])cc([N+](=O)[O-])cc2sn1Cc1ccccc1`?
DRD3 agonist: -5; D1 potentiator: -5; D1 antagonist: -29; DRD3 antagonist: inconclusive; D1 ag: 51*

How did COc1cc(OC)c(N(C)C(=O)c2sc3nc4n(c(=O)c3c2C)CCCC4)cc1Cl do in these assays?
DRD3 agonist: -2; D1 potentiator: -4; D1 antagonist: 1; D1 ag: 18

Results for CC/C(=C(\c1ccccc1)c1ccc(OCCN(C)C)cc1)c1ccccc1 ?
DRD3 agonist: -56; D1 potentiator: -5; D1 antagonist: 32; DRD3 antagonist: -73*!; D1 ag: 87*!

Results for CCCCC1=CC2=C(c3ccco3)C(=O)C(C)(OC(=O)c3ccc(OC)cc3)C(=O)C2=CN1C1CCCCC1 (centres undefined) ?
DRD3 agonist: -39; D1 potentiator: 1; D1 antagonist: -13; DRD3 antagonist: -91*; D1 ag: 9

What do the screens show for `COc1cccc2cc(C(=O)N3CCN(c4ccccn4)CC3)c(=O)oc12`?
DRD3 agonist: -4; D1 potentiator: 3; D1 antagonist: -37*; DRD3 antagonist: 2; D1 ag: 9

How did COc1cc2c(cc1OC)CN(Cc1cc(=O)oc3cc(C)c(Cl)cc13)CC2 do in these assays?
DRD3 agonist: 11; D1 potentiator: -1; D1 antagonist: 4; DRD3 antagonist: -5; D1 ag: 0

What do the screens show for `COc1cccc(CCNC(=O)c2cnc3sc(N4CCCC4)nn3c2=O)c1`?
DRD3 agonist: 1; D1 potentiator: -4; D1 antagonist: 7; D1 ag: 2

Results for COc1cccc(N2CC(NC(=O)C(=O)c3c[nH]c4ccccc34)CC2=O)c1 (centres undefined) ?
DRD3 agonist: 0; D1 potentiator: -3; D1 antagonist: -35*; DRD3 antagonist: 8; D1 ag: 2

Results for Cc1ccc(N=Nc2c(O)[nH]c3ccc(F)cc23)cc1 ?
DRD3 agonist: 16; D1 potentiator: -2; D1 antagonist: -48*; DRD3 antagonist: 10; D1 ag: 117*

Results for CCCCCCCCCCCCN1[C@@H](CC(=O)O)c2cc(F)ccc2S1(=O)=O ?
DRD3 agonist: 40*; DRD3 antagonist: 1

How did C=CCn1c(C)cc(C(=O)Cn2ncc(Cl)c(Cl)c2=O)c1C do in these assays?
DRD3 agonist: -14; D1 potentiator: -3; D1 antagonist: 8; DRD3 antagonist: -88*; D1 ag: 0

Results for Cc1nnc(NC(=O)c2ccc(S(=O)(=O)N3CC(C)OC(C)C3)cc2)o1 (centres undefined) ?
DRD3 agonist: -3; D1 potentiator: 6; D1 antagonist: -25; DRD3 antagonist: 6; D1 ag: 4

What do the screens show for `CCN(CC)Cc1ccccc1Sc1ccccc1`?
DRD3 agonist: -9; D1 potentiator: 1; D1 antagonist: 5; DRD3 antagonist: -9; D1 ag: 0

What do the screens show for `CCn1cc(C(=O)NCCCO)c(=O)c2cc(F)c(N3CCN(C)CC3)cc21`?
DRD3 agonist: -5; D1 potentiator: 0; D1 antagonist: 7; DRD3 antagonist: -8; D1 ag: 3

What do the screens show for `CCc1ccc(Oc2nc3c(C)cccn3c(=O)c2/C=C(\C#N)c2nc3ccccc3s2)cc1`?
DRD3 agonist: 6; D1 potentiator: -1; D1 antagonist: -7; D1 ag: 5

How did Cc1cccc(N2CCN(Cc3nnc(-c4ccc5c(c4)OCO5)o3)CC2)c1C do in these assays?
DRD3 agonist: -2; D1 potentiator: -2; D1 antagonist: 2; D1 ag: -1

What do the screens show for `CCOc1ccccc1CN1[C@@H](c2ccc(OC)cc2)CC(C(=O)OC)(C(=O)OC)[C@H]1c1ccccc1`?
DRD3 agonist: 0; DRD3 antagonist: -2

How did COc1ccc(Cc2cnc(N)nc2N)cc1OC do in these assays?
DRD3 agonist: 3

Results for OC1(c2ccc3c(c2)OCO3)CCN(Cc2ccccn2)CC1 ?
DRD3 agonist: -37; D1 potentiator: -4; D1 antagonist: -40*; DRD3 antagonist: inconclusive; D1 ag: 1

Results for CN(C)CCNC(=O)C(=O)Nc1ccc2c(c1)N(S(=O)(=O)c1cccs1)CCC2 ?
DRD3 agonist: 2; D1 potentiator: -1; D1 antagonist: -6; DRD3 antagonist: 0; D1 ag: 56*

Results for C/C=C/c1ccc(OCC(=O)Nc2ccc(OC)c(OC)c2)c(OC)c1 ?
DRD3 agonist: -8; D1 potentiator: -4; D1 antagonist: -38*; DRD3 antagonist: 1; D1 ag: 4

What do the screens show for `COc1cc2c(cc1OC)CN(C(=O)c1cccc(S(=O)(=O)N3CCc4ccccc43)c1)CC2`?
DRD3 agonist: 1; D1 potentiator: -4; D1 antagonist: -34*; DRD3 antagonist: 4; D1 ag: 5

What do the screens show for `O=C1CN(S(=O)(=O)c2cc(Br)ccc2Br)CCN1`?
DRD3 agonist: -1; DRD3 antagonist: -7
